Screening data as filed in PubChem BioAssay.
Shown are actives, neighbours in structure and some others; about 19% of the full set was active somewhere.
KB-3-1 cytotox – KB-3-1 parental cell cytotoxicity; KB-3-1 viability, CellTiter-Glo ATP luminescence, 72 h; Potency, µM (series often up to 46.1 µM), most hits filed as cytotoxic; 1.4% of 400,000 active; further: nearly all actives have a fitted effect of over 60% in size
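Parental KB-3-1 adenocarcinoma cells in phenol-red-free DMEM with 10% FBS were pin-treated with compounds at several concentrations, incubated 72 h at 37 °C, and viability read by CellTiter-Glo luminescence; concentration-effect curves were fitted after normalization.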
KB-V1 MDR tox – kills drug-selected multidrug resistant KB-V1 cells; KB-V1 MDR cells viability, CellTiter-Glo, 72 h; Potency, µM (doses to about 46.1 µM), hits mostly cytotoxic; 3.4% of 400,000 active; AID 1347076; further: nearly all actives have a fitted effect of over 60% in size
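KB-V1 MDR subline cells in DMEM (phenol-red free, 10% FBS) exposed to compounds in qHTS concentration series for 72 h at 37 degrees C. Viability read by CellTiter-Glo luminescence; concentration-effect curves fitted after normalization and correction.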
HT1080NT lethal – kills 2HG-producing HT-1080-NT fibrosarcoma cells. HT-1080-NT fibrosarcoma viability, CellTiter-Glo ATP luminescence, 48 h. Potency, µM (highest dose often 46.1 µM), usual class: cytotoxic. 1.6% of 360,000 active. AID 686970;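 further: NT is the 2HG producing partner of a matched IDH1 knockdown line; nearly all actives have a fitted effect of over 55% in size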
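Read-out is CellTiter-Glo luminescence after 10 minutes at room temperature, following 48 hours' compound treatment of HT-1080-NT cells (750 cells/well, RPMI, 5% FBS, 37 degrees C).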
HT1080 IDH1KD tx – kills HT-1080 cells with IDH1 knockdown. AID 686971. HT-1080 IDH1 knockdown viability, ATP luminescence, 48 h. Potency, µM (highest dose often 46.1 µM), most hits filed as cytotoxic. 2% of 360,000 active
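After a 2 h attachment period, IDH1KD HT-1080 cells took pin-transferred compound for 48 h at 37 °C; ATP-based luminescence after 10 min room-temperature reagent incubation reported viability.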
DT40 TDP1 no CPT – qHTS for Inhibitors of human tyrosyl-DNA phosphodiesterase 1 (TDP1): qHTS in cells in absence of CPT; DT40 Tdp1-/- hTDP1 cells, no CPT, ATP luminescence, 48 h; Potency, µM (top dose mostly 46.2 µM), usual class: inhibitors; 15% of 420,000 active; further: nearly all actives have a fitted effect of over 55% in size
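Camptothecin absent (DMSO only). Human TDP1-complemented DT40 knockout cells, 400 cells/well, 37 °C for minimum 48 hr; ATP measured via CellTiter-Glo, 30 min dark incubation, luminescence.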
DT40 TDP1 CPT – DT40-hTDP1 cell growth loss with CPT. chicken DT40 Tdp1-/-;hTDP1 cells + 20 nM CPT, ATP luminescence, 48 h. Potency, µM (titrated, usually from 46.2 µM), hits mostly inhibitors. 12% of 420,000 active. AID 686979; further: nearly all actives have a fitted effect of over 55% in size
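Chicken DT40 Tdp1-/- cells complemented with human TDP1, 400 cells/well, exposed to compounds plus 20 nM camptothecin for at least 48 h at 37 C; viability read as ATP content by CellTiter-Glo luminescence.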
Hits are given with their value; – = inactive; ? = inconclusive; · = no result given; [ ] = another dose, or the depositor's remark. The call rests on the fitted dose curve; in most records, active means well fitted curve in the direction sought with a large enough effect; inconclusive means small, poorly fitted or top-dose-only effect, or another doubt; inactive means no such curve, though single readings can be large; an effect the other way counts as inactive or inconclusive.

SMILES	KB-3-1 cytotox	KB-V1 MDR tox	HT1080NT lethal	HT1080 IDH1KD tx	DT40 TDP1 no CPT	DT40 TDP1 CPT
O=c1[nH][nH]c(-c2ccccc2O)c1C(C[N+](=O)[O-])c1ccccc1 (stereo not drawn)	–	–	–	–	5.17µM	4.61µM
O=C(CSc1nnc(CNC(=O)c2c(F)cccc2Cl)o1)Nc1ccccc1F	–	–	·	·	–	–
CN(C(=O)c1cccc(NC(=O)Cc2cccc([N+](=O)[O-])c2)c1)C1CCCC1	–	–	–	–	?	18.4µM
O=C(Nc1ccc(F)cc1)c1nc2c(nnn2Cc2cccc3ccccc23)c(=O)[nH]1	–	–	–	–	15µM	?
COc1ccc(NS(=O)(=O)c2ccc(N3CCOCC3)c(NC(=O)c3ccc(F)cc3)c2)cc1	?	?	?	?	13µM	8.2µM
CC(C)Cc1cc(C(=O)N(C)C2CCCN(Cc3ccccc3F)C2)n(C)n1 (stereo not drawn)	?	?	–	–	?	?
COc1cccc(C(O)c2ncc(-c3cccc4ccccc34)[nH]2)c1 (stereo not drawn)	?	–	?	–	9.2µM	16µM
Nc1c(NCc2ccccc2)c(=O)[nH]c(=O)n1Cc1ccccc1	–	–	–	–	18.4µM	?
CC(=O)N1CCC[C@H]1C(=O)N1CCc2c(cnc(C)c2CNC(=O)/C=C/c2cccs2)C1	·	·	·	·	–	–[9.04 µM]
CCCCn1nnnc1C1(C)CCC(=O)N1CC(F)(F)F (stereo not drawn)	–	–	–	–	–	–
COc1cc(OC)cc(C(=O)NCc2ccc(-n3cccc3)cc2)c1	?	?	–	?	?	18µM
COc1ccc(C2C(C(C)=O)=C(O)C(=O)N2c2nccs2)c(OC)c1 (stereo not drawn)	–	–	–	–	?	–
NC(c1csc(Nc2ccc(C(=O)NCCCO)cn2)n1)c1ccccc1Cl (stereo not drawn)	–	–	–	–	–	–
CC1=C(C(=O)OCC(C)C)C(c2cc3c(cc2Br)OCO3)NC(=O)N1C (stereo not drawn)	–	–	?	?	?	18.4µM
COc1cc(CN2C(=O)CC[C@@H]3CN(Cc4ccccn4)CC[C@@H]32)cc(OC)c1OC	·	·	·	·	–	–
Cc1cccc(C)c1NC(=O)Cn1c(=O)n(Cc2ccc3c(c2)OCO3)c(=O)c2oc3ccccc3c21	·	·	·	·	4.6µM	5.2µM
Cc1cccc(NC(=O)c2nc(S(C)(=O)=O)ncc2Cl)c1	–	–	·	·	0.92µM	0.65µM
CC(=O)OCOC(=O)CN(CC(=O)OCOC(C)=O)c1ccccc1OCCOc1ccccc1N(CC(=O)OCOC(C)=O)CC(=O)OCOC(C)=O	·	·	·	·	1.6µM	1.4µM
CCc1ccc(/C=N/NC(=O)c2nnn(-c3nonc3N)c2C(C)C)cc1	–	–	–	–	18µM	?
COc1cc2c(cc1OC)CN(CC(=O)Nc1ccccc1SC)CC2	–	?	–	–	23µM	?
CC1CCN(C(=O)CSc2nc3ccccc3s2)CC1	–	15µM	–	–	–	–
Cc1cccc(/C=N/NC(=O)c2cccc(NC(=O)c3ccccc3)c2)n1	–	–	–	–	–	–
CCc1ccc2oc(-c3cccc(NC(=O)c4ccc(-c5cccc([N+](=O)[O-])c5)o4)c3)nc2c1	–	–	·	·	·	·
CC(Sc1nc2ccc(C(=O)c3ccccc3)cc2[nH]1)C(=O)O (stereo not drawn)	–	–	–	?	–	–
CCN(CC)c1ccc(C(=O)OCC(=O)Nc2ccccc2-c2ccccc2)cc1	–	?	–	–	18µM	?
SMILES	KB-3-1 cytotox	KB-V1 MDR tox	HT1080NT lethal	HT1080 IDH1KD tx	DT40 TDP1 no CPT	DT40 TDP1 CPT
COc1ccc(NC(=O)Nc2cccs2)cc1OC	–	–	–	–	–	–
Nc1ccc2nc(-c3ccccc3)[nH]c2c1	–	–	–	–	?	?
CCN(N=O)c1ccc(/C=C2\C=Cc3ccccc32)cc1	–	?	·	·	–	–
COc1ccc(-n2nnc(-c3nsc(NC(=O)c4cccc(C)c4)n3)c2C)cc1OC	–	–	·	·	?	?
CN(CC(=O)Nc1cccc(F)c1)C(=O)CCCc1nc2ccccc2c(=O)[nH]1	–	–	–	–	–	?
COCCNC(=O)c1ccc2c(c1)ncn2-c1cc(C)ccc1OC	–	–	·	·	–	–
COc1ccc2c(=O)c(-c3ccc(C)cc3)c(-c3ccccc3)oc2c1	–	–	–	–	7.3µM	12µM
CCOc1ccc(NC(=S)Nc2cccc3ccccc23)cc1	–	?	–	–	–	?
Cc1nn(-c2ccccc2Cl)c(Cl)c1/C=N/Nc1nc2ccccc2s1	?	–	?	?	11.6µM	?
COc1cc(OC)cc(C(=O)N[C@H](C(=O)OCC(=O)c2ccc(C)c([N+](=O)[O-])c2)C(C)C)c1	–	–	–	–	–	–
Cc1cc(C)cc(N(CC(=O)NCC2CCCO2)C(=O)CCC(=O)Nc2nccs2)c1 (stereo not drawn)	–	–	–	–	?	–
CC(=O)c1c(O)cc(O)cc1O	–	–	–	–	–	–
CCc1ccc(C(=O)CC2(O)C(=O)N(Cc3ccc(C)cc3)c3ccccc32)cc1 (stereo not drawn)	·	·	·	·	2.6µM	4.6µM
CCN(CC)CCCNc1ncnc2c1cnn2-c1ccc(C)c(C)c1	–	–	·	·	16µM	?
CN(CC(=O)NC(=O)NC1CCCCC1)CC(=O)Nc1ccccc1C(F)(F)F	–	?	–	–	?	?
O=C(N/C(=C/C=C/c1ccccc1)C(=O)N1CCOCC1)c1ccccc1Br	–	?	–	–	–	–
COc1cc(C(=O)Nc2cc(C(F)(F)F)ccc2Cl)cc(OC)c1OC	–	21µM	–	–	?	?
Cc1c(F)cccc1NS(=O)(=O)c1cccs1	–	–	·	·	–	–
CN(Cc1ccc(Cl)cc1Cl)C(=O)CNC(=O)c1ccc2c(c1)OCO2	–	–	–	–	–	–
CC(=O)N1CCSc2ccc(S(=O)(=O)Nc3cccc(C)c3)cc21	–	?	–	–	13µM	18µM
CCCCN(C)c1c(C)nc2ccc(C(=O)N3CCN(C(C)=O)CC3)cn12	–	–	–	–	?	?
CCN(Cc1nc2cc(Cl)ccc2c(=O)[nH]1)C(=O)c1ccc(C)c(NC(=O)c2ccco2)c1	–	?	–	–	–	–
